What was measured:
Experiment in all cases: PBM binding z-score (relative to random genomic background probes); higher = stronger binding; sequences stand for … in GC…GCGATTGACAGCGTAGAATGAAGG
[1] = tested on: RARb homodimer (NR concentration 270 nM)
Method in brief: (§1)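 Regression normalization was applied to scanned fluorescence from custom Agilent 4×180K protein-binding microarrays. Before scanning, arrays were incubated 1 h with ligand-free nuclear receptor dimers, and binding was detected with antibodies against each partner (one per run). Binding z-scores use the random background probes as reference.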

[2] = tested on: RARg:RXRa (NR concentration 270 nM, RXRa partner concentration 90 nM)
Method in brief: as §1

[3] = tested on: RARg homodimer (NR concentration 270 nM)
Method in brief: as §1

[4] = tested on: RXRa DBDmut IVT, anti-RXR (DBD mutation: RXRa K156A/R161A, NR concentration 90 nM)
Method in brief: as §1

[5] = tested on: RXRa homodimer (NR concentration 180 nM)
Method in brief: as §1

[6] = tested on: THRa:RXRa (NR concentration 90 nM, RXRa partner concentration 90 nM)
Method in brief: as §1

[7] = tested on: THRa homodimer (NR concentration 90 nM)
Method in brief: as §1

[8] = tested on: VDR homodimer (NR concentration 270 nM)
Method in brief: as §1

| Sequence | PBM binding z-score [1] | PBM binding z-score [2] | PBM binding z-score [3] | PBM binding z-score [4] | PBM binding z-score [5] | PBM binding z-score [6] | PBM binding z-score [7] | PBM binding z-score [8] |
| --- | --- | --- | --- | --- | --- | --- | --- | --- |
| CGTCCAAGGTCAATGCTAGGTCAGTGTAAGCATT | 5.02 | 7.55 | 7 | 3.74 | 5.35 | 4.48 | 2.75 | 3.52 |
| CCTACTAGGTCATGGTCAGCTAATCTACAGTATG | 3.34 | 3.79 | 4.21 | 1.37 | 2.66 | 2.87 | 1.53 | 0.776 |
| TATTGTAGATCAGCAGGTTAAGAAAGCTGGCCAA | -0.28 | -0.0508 | 0.00581 | -1.23 | 0.171 | 0.0661 | -0.952 | -0.39 |
| TAGCCTAGGTCAGATCGGGCCCGTATACGCTATA | 1.94 | 2.58 | 3.06 | -0.297 | 1.37 | 2.39 | 0.0174 | -0.316 |
| CAAACTAGGTCACGAAACGTCAAAGTCGAATGAC | 3.21 | 4.59 | 5.27 | 1.07 | 3.8 | 3.28 | 1.52 | 0.534 |
| ATACCAAGGTGAACGTGAGGTCGTTGATACTAAC | 2.68 | 3.63 | 1.98 | 1.19 | 2.68 | 4.11 | 3.14 | 3.61 |
| ATCGAAAGGCCGTGAGGTGAGTATACAGAAAGGC | 0.911 | 1.47 | 1.42 | -0.765 | 0.904 | 1.93 | 0.902 | -0.0558 |
| GCTGCTAGGTCAGGTTGGTCAGATAACGGGTACG | 2.53 | 2.71 | 3.5 | 0.652 | 1.12 | 1.84 | 0.684 | 1.02 |
| AGAATGAGGTAAAGATCAGGGAAACAGAATACAT | 0.102 | 0.258 | 0.491 | -0.375 | 0.406 | 1.79 | 0.604 | -0.343 |
| TCATATAGGTAAAAGGTGAGAGTCGGTGTGGTAA | 1.5 | 1.39 | 0.67 | 1.49 | 2.55 | 1.26 | 0.546 | 0.255 |
| CAAACTAGGTCAAGGACAAAGTCGGTTTGTGCCA | 3.2 | 3.97 | 4.91 | 1.39 | 2.52 | 3.58 | 2.25 | 0.988 |
| GGAACGAGGGAAAAGTTGATAGCATCTGTCGACG | -0.745 | -0.112 | 0.0748 | -0.319 | -0.0103 | -0.553 | -1.15 | -0.433 |
| AACTCTAGGTAAAGATAGTTCAGTGAATGCAAAT | 1.06 | 0.458 | 0.642 | 0.162 | 0.119 | 0.754 | -0.108 | 0.243 |
| CGAACTAGGTCATCCAGGACAGTGTATACATTGA | 3.16 | 3.92 | 4.85 | 2.47 | 3.21 | 3.62 | 2.17 | 2.4 |
| CGTTCAAGGTCAAGGTCAGTGAAAGAGACTCGAA | 5.27 | 6.92 | 7.85 | 3.86 | 6.6 | 4.48 | 4.1 | 3.59 |
| GCTAGTTGGACAGTAAAAGGTCACACACCGGTCG | 5.22 | 4.89 | 4.27 | 0.31 | 4.94 | 3.55 | 1.71 | 1.59 |
| ATCGAAAGGTCGAAGGTGAGTATGCCCACCCGAA | 2.54 | 4.34 | 3.76 | 1.32 | 5.13 | 2.04 | -0.289 | 0.413 |
| CCTACTGCGCCACGAAAGGTCATTGATTCAGTGA | 4.75 | 4.62 | 4 | 1.51 | 5.58 | 3.36 | 1.47 | 2.91 |
| CCTGCTAGGTCAATGGTCAGATAAAGCAGCTCGC | 2.54 | 3.8 | 4.61 | 1.55 | 2.45 | 2.12 | 0.626 | 0.232 |
| CCAGACAGGTGGAAGGTAACTCAGTCTGGTACGC | 0.0116 | -0.129 | -0.15 | -0.527 | 0.236 | -0.18 | -0.144 | -0.0329 |
| TCTATAAGTTGAAGGGCAACCGACGAGTCCGTTT | 1.49 | 0.829 | 1.07 | 1.59 | 1.01 | 0.466 | 0.137 | 1.57 |
| TCAAACAGGTGAAGGTAACTCAGGTACGCAGTCG | 0.716 | 0.691 | 0.597 | 1.43 | 1.13 | 1.44 | 0.12 | 0.467 |
| AGAATCAGGTTATACGTAGATCAGGGAAGAAAGT | 0.65 | 0.789 | 0.919 | 0.474 | 0.757 | 1.17 | 0.768 | 0.381 |
| AGAACGAGGGCACGCTGAGTTGATAGAAGAGTAG | 1.17 | 1.97 | 2.31 | 1.83 | 1.29 | 1.91 | -0.0196 | 1.72 |
| TAGCCTAGGTCATTGGGCCAGAATAGTACGCATC | 2.6 | 4.03 | 4.07 | 1.58 | 2.8 | 2.66 | 0.586 | 1.12 |
| ACAGACAGATGATGAAGGTAACTCAGGCTATCAT | 0.176 | 0.199 | 0.513 | -0.152 | 0.225 | 0.742 | 0.192 | 0.335 |

| Sequence | PBM binding z-score [1] | PBM binding z-score [2] | PBM binding z-score [3] | PBM binding z-score [4] | PBM binding z-score [5] | PBM binding z-score [6] | PBM binding z-score [7] | PBM binding z-score [8] |
| --- | --- | --- | --- | --- | --- | --- | --- | --- |
| GCATATAGGTAATACAAGGTGAAATTCCGATTGT | 0.44 | 0.518 | 0.637 | 0.228 | 0.614 | 4.06 | 0.848 | 0.0965 |
| CCTAGTTGGTCATGGTCACACACGCTATAGGTAC | 1.56 | 1.06 | 1.54 | 0.565 | 0.699 | 0.458 | 0.619 | 0.905 |
| GCTAGCAGGCCATTTTGGTCACTCAATGACGGGC | 0.0226 | -0.296 | 0.212 | -0.337 | -0.426 | -0.234 | -0.974 | -0.748 |
| ATCTCTAGGTGACAAGTTCAGTGAAAGAGAGGAC | 2.34 | 2.03 | 1.82 | 0.449 | 1.09 | 1.71 | 0.652 | 2.05 |
| GGAACGAGGGCAAAGTTGATAACATCTGTCGACG | 1.21 | 2.19 | 1.97 | 2.93 | 1.93 | 1.27 | -0.123 | 1.42 |
| ATCGAAAGGTCGGGAGGTGAGTATACAGAAAGGC | 2.92 | 3.82 | 3.34 | 0.594 | 3.58 | 2.21 | 0.967 | 0.718 |
| CCTATTGGGCCATTCAGAGGTCATTGATCATATG | 4.13 | 4.69 | 3.34 | 1.48 | 3.41 | 3.37 | 1.54 | 3.79 |
| CGTCCCAGGTCAATGCTAGGTCAGTGAAAGCATT | 4.23 | 6.41 | 5.01 | 1.99 | 3.1 | 4.25 | 2.99 | 1.74 |
| GCTAATAGTTGAAAGGGCAACCGAATGATTCTCG | 2.13 | 1.68 | 1.44 | 0.805 | 1.76 | 0.716 | -0.4 | 0.235 |
| AGTCAAAGTTCACTAGGTAATGTAAGATTCAGCT | 3.71 | 4.84 | 5.6 | 4.39 | 3.73 | 1.91 | -0.139 | 3.81 |
| TCTTGTAGATCAAAGGCTAAGAAAGCCGAAGCCT | -0.521 | -0.216 | -0.29 | 0.467 | 0.315 | -0.446 | -0.464 | -0.345 |
| GATAAAGGGTCAAGGCCAGAGTACGCGTATTGAT | 4.87 | 6.46 | 6.91 | 2.52 | 6.59 | 3.38 | 0.263 | 2.36 |
| AGAACGAGGGCACTGAGTTGATAGCACGGGTGGC | 0.877 | 1.03 | 1.64 | 1.71 | 1.02 | 1.19 | 0.176 | 2.94 |
| AGTCAAAGTTCAGGACGAGGTAACCTAAAGCACG | 3.52 | 4.84 | 4.86 | 2.85 | 3.15 | 3.88 | 1.92 | 2.29 |
| CGAACTAGGTCAGAACAGAACAGTGAAGGATGAT | 1.65 | 2.36 | 3.14 | 0.286 | 1.16 | 1.34 | -0.073 | -0.0834 |
| GCTAGCAGGCCATTTGAGTCACTCAATGACGGGC | -0.381 | -0.0759 | 0.0765 | -0.0136 | -0.11 | 0.249 | -1.02 | -0.525 |
| TGTCAAAGTTCAAAGGTAACATAAGTATCCACAC | 3.83 | 6.56 | 6.03 | 4.43 | 6.86 | 3.53 | 0.27 | 4.17 |
| ACTATAAGTTGAGACGAGGGCAACCGATAGGTTG | 1.57 | 1.19 | 1.21 | 0.723 | 0.925 | 3.73 | 0.194 | 1.39 |
| TAGCCTAGGTCAGATCGGACCAGTATACGCTATA | 1.86 | 2.7 | 3.46 | -0.00524 | 1.46 | 2.55 | -0.155 | -0.597 |
| ATATGTAGGTTACATCCGGGTCATTCATGCTATG | 2.82 | 3.6 | 2.21 | 1.42 | 2.93 | 3.61 | 2.46 | 3.43 |
| TTACCAAGGTGAAAGATCGTTGATGCACGCCTTG | 0.0757 | 0.744 | 0.398 | -0.161 | 1.06 | 1.42 | 0.109 | -0.339 |
| CGAACGAGGGCATGAGTTGTTAGCAAATGCCGAT | 0.54 | 0.951 | 1.44 | 2.23 | 0.556 | 1.08 | -0.284 | 1.12 |
| GCTTGTAGATCAAGGTTACGAAAGACTAAGCTAA | 0.837 | 0.713 | 0.558 | 0.173 | 1.09 | 1.81 | 0.263 | -0.274 |
| TGAATGAGGTTAACGATCAGGGAACGTGGCGTCG | 0.791 | 1.96 | 1.19 | 0.898 | 2.81 | 2.52 | 0.403 | 0.222 |
| GCTTGTAGATCAAGGTTAAGAAGGACTAAGCTAA | 0.182 | 0.382 | 0.268 | -0.0285 | 0.716 | 1.18 | -0.165 | -0.0273 |
| GCGATTGGGGCATCAGCAGGTTACCATAACTTAA | 0.917 | 0.779 | 0.543 | 0.393 | 0.323 | 1.03 | 0.429 | -0.374 |

Reference: the supplement of paper PMC6555819
